From PubChem BioAssay (Tox21)
Records with an inconclusive call do not appear. Where a call stands in place of a potency, no number is given. Values without a mark were called inactive. Activity calls are given as the source filed them. Unless noted, the call rests on the fitted dose curve; in most records, active means well fitted curve in the direction sought with a large enough effect in the repeat runs; inconclusive means weak or mixed curves; inactive means no such curve, though single readings can be large; an effect the other way counts as inactive or inconclusive.

Legend:
[1] = molecular target: Peroxisome proliferator-activated receptor delta (Homo sapiens) (UniProt Q03181); test: qHTS assay to identify small molecule agonists of the peroxisome proliferator-activated receptor delta (PPARd) signaling pathway (AID 743212; calls by dose curve)
Chain of Peroxisome proliferator-activated receptor delta (Homo sapiens) (Q03181 whole entry, looked up): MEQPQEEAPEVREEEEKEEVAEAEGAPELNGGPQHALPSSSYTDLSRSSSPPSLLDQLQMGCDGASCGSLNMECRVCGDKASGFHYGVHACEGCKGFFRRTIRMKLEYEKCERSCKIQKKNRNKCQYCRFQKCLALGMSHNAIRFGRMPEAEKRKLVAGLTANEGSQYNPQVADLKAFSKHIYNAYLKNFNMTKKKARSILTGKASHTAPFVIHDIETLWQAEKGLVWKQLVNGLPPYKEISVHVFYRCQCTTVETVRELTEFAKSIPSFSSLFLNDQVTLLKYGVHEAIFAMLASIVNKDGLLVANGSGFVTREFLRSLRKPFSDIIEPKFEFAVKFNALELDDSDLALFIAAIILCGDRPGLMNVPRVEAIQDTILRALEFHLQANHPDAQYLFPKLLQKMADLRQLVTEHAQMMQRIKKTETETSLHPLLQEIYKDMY
How it was run: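 A PPARd-bla HEK293H line with beta-lactamase under an Upstream Activator Sequence is treated with compounds at 37 C. Substrate loading for 2 h at room temperature precedes the fluorescence measurement.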

[2] = qHTS assay to identify small molecule antagonists of the peroxisome proliferator-activated receptor delta (PPARd) signaling pathway - cell viability counter screen (AID 743213); further: nearly all actives have a fitted effect of over 50% in size; further: potency means the concentration at half of the fitted maximal effect
How it was run: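 Same-well viability: cells pre-incubated 5 h, dosed with compound plus 300 nM L165041, kept 17 h at 37 C, FRET substrate 2 h RT, then CellTiter-Glo 30 min RT and luminescence.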

[3] = qHTS assay to identify small molecule agonists of the farnesoid-X-receptor (FXR) signaling pathway - cell viability counter screen (AID 743218); further: nearly all actives have a fitted effect of over 45% in size; further: potency means the concentration at half of the fitted maximal effect
How it was run: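 FXR-UAS-bla HEK 293T cells, plated 5 h at 37 C, were exposed to compounds for 16 h at 37 C. CellTiter-Glo was then added to the same wells as the bla readout; luminescence read after 30 min at room temperature.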

[4] = qHTS assay to identify small molecule antagonists of the farnesoid-X-receptor (FXR) signaling pathway - cell viability counter screen (AID 743221; active means well fitted cell-killing curve with a large enough effect in the repeat runs, not every such curve was filed as active; further: nearly all actives have a fitted effect of over 50% in size; further: potency means the concentration at half of the fitted maximal effect)
How it was run: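 Compound effects on cell number were measured as CellTiter-Glo luminescence in HEK 293T cells expressing FXR-UAS-bla, after 16 h at 37 C with 50 uM CDCA (final).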

[5] = molecular target: Vitamin D3 receptor (Homo sapiens) (UniProt P11473); test: qHTS assay to identify small molecule agonists of the vitamin D receptor (VDR) signaling pathway (AID 743222; calls by dose curve)
Chain of Vitamin D3 receptor (Homo sapiens) (P11473 whole entry, looked up): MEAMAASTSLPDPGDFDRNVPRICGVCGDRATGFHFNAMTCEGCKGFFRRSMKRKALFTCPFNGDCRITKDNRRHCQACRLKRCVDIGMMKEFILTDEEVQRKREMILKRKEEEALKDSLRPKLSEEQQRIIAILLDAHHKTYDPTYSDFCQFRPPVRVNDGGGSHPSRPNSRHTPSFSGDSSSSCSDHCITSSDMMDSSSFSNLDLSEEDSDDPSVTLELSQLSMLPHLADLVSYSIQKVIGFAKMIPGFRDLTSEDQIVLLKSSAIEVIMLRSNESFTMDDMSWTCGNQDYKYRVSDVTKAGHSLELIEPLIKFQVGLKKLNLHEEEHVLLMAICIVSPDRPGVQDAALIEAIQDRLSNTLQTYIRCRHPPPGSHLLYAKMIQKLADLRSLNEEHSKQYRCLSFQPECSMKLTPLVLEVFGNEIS
How it was run: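 VDR-bla cells were plated 4 h at 37C/5% CO2, then exposed to compounds in DMSO for 16 h. After LiveBLAzer B/G FRET substrate addition and 2 h at room temperature, beta-lactamase reporter fluorescence was read.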

[6] = qHTS assay to identify small molecule agonists of the vitamin D receptor (VDR) signaling pathway - cell viability counter screen (AID 743224); further: nearly all actives have a fitted effect of over 50% in size; further: potency means the concentration at half of the fitted maximal effect
How it was run: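 VDR-bla cells were preincubated 4 h at 37C/5% CO2, then exposed to compounds for 16 h. After the 2 h room-temperature bla FRET read, CellTiter-Glo was added to the same wells and luminescence read after 30 min.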

[7] = qHTS assay to identify small molecule agonists of the NFkB signaling pathway - cell viability counter screen (AID 1159515; calls by dose curve; further: nearly all actives have a fitted effect of over 55% in size; further: potency means the concentration at half of the fitted maximal effect)
How it was run: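 NFkB-bla ME-180 cells, 2,000/well, were plated overnight at 37 C, 5% CO2, then exposed to compounds in DMSO for 5 hr. After the bla FRET read, CellTiter-Glo was added to the same wells; luminescence was read after 30 min at room temperature.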

[8] = qHTS assay to identify small molecule agonists of the endoplasmic reticulum stress response signaling pathway - cell viability counter screen (AID 1159517; calls by dose curve; further: nearly all actives have a fitted effect of over 50% in size; further: potency means the concentration at half of the fitted maximal effect)
How it was run: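 CellTiter-Glo was added to wells already read for beta-lactamase FRET, and luminescence was recorded 30 min later. Cells: ESRE-bla HeLa, 1,500 per well, compound exposure 5 hr at 37 C.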

[9] = molecular target: Nuclear receptor ROR-gamma (Homo sapiens) (UniProt P51449); test: qHTS assay to identify small molecule antagonists of the retinoid-related orphan receptor gamma (ROR-gamma) signaling pathway (AID 1159521; further: nearly all actives have a fitted effect of over 50% in size; further: potency means the concentration at half of the fitted maximal effect)
How it was run: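 Screening format: cell-based luciferase reporter in CHO cells with doxycycline-inducible RORγ. Compound pre-exposure lasts 2 h, doxycycline is 1 uM final, induction runs 16 h at 37 C, and ONE-Glo luminescence is read.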

[10] = qHTS assay to identify small molecule agonists of the AP-1 signaling pathway - cell viability counter screen (AID 1159525; calls by dose curve; further: nearly all actives have a fitted effect of over 55% in size; further: potency means the concentration at half of the fitted maximal effect)
How it was run: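 ME-180 AP-1-bla, 2500 cells/well, Opti-MEM + 0.5% dialyzed FBS; overnight 37 °C; cpd 15-pt titration, 5 h 37 °C; CellTiter-Glo 30 min RT; luminescence read; normalised to TOAB and DMSO controls.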

[11] = qHTS assay to identify small molecule agonists of the peroxisome proliferator-activated receptor delta (PPARd) signaling pathway - cell viability counter screen (AID 743211); further: nearly all actives have a fitted effect of over 55% in size; further: potency means the concentration at half of the fitted maximal effect
How it was run: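 Following 5 h plating at 37 C and 5% CO2, PPARd UAS-bla HEK293H cells took up test compounds for 17 h. Viability was quantified by luminescence 30 min after CellTiter-Glo addition at room temperature.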

[12] = molecular target: Bile acid receptor (Homo sapiens) (UniProt Q96RI1); test: qHTS assay to identify small molecule antagonists of the farnesoid-X-receptor (FXR) signaling pathway (AID 743217; active means well fitted inhibition curve with a large enough effect in the signal ratio in the repeat runs, not every such curve was filed as active; the % refers to the signal ratio; further: potency means the concentration at half of the fitted maximal effect)
Chain of Bile acid receptor (Homo sapiens) (Q96RI1 whole entry, looked up): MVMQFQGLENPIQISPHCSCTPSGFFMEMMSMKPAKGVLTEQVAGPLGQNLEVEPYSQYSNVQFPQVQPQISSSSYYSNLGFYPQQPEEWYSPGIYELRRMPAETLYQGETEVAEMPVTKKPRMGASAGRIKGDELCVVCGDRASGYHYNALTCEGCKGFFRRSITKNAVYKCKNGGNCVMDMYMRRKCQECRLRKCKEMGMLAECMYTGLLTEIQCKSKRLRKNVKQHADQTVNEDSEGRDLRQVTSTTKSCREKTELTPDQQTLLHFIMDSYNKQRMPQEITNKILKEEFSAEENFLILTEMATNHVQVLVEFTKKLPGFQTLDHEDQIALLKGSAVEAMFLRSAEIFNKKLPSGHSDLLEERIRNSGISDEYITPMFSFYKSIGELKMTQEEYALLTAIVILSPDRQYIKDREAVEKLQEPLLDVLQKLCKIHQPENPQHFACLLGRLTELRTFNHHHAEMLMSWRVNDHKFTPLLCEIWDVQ
How it was run: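 FXR-UAS-bla HEK 293T cells pre-incubated 5 h at 37 °C, then exposed to compounds with chenodeoxycholic acid (50 uM final) for 16 h at 37 °C. Beta-lactamase reporter read by LiveBLAzer B/G FRET substrate fluorescence after 2 h at room temperature.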

[13] = molecular target: Bile acid receptor (Homo sapiens) (UniProt Q96RI1); test: qHTS assay to identify small molecule agonists of the farnesoid-X-receptor (FXR) signaling pathway (AID 743220; active means well fitted activation curve with a large enough effect in the signal ratio in the repeat runs, not every such curve was filed as active; the % refers to the signal ratio)
How it was run: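 Beta-lactamase reporter under UAS control in GeneBLAzer FXR HEK 293T cells (5000/well) measured with LiveBLAzer FRET substrate after 2 h at room temperature. Compound exposure lasted 16 h at 37C.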

[14] = qHTS assay to identify small molecule antagonists of the vitamin D receptor (VDR) signaling pathway - cell viability counter screen (AID 743225); further: nearly all actives have a fitted effect of over 50% in size; further: potency means the concentration at half of the fitted maximal effect
How it was run: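 In this counter screen, VDR-bla HEK 293T cells receive test compound plus 3 nM final calcitriol for 16 h at 37C. Room-temperature steps of 2 h with the beta-lactamase substrate, then 30 min with CellTiter-Glo, precede the luminescence read.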

[15] = molecular target: Vitamin D3 receptor (Homo sapiens) (UniProt P11473); test: qHTS assay to identify small molecule antagonists of the vitamin D receptor (VDR) signaling pathway (AID 743223; active means well fitted inhibition curve with a large enough effect in the signal ratio in the repeat runs, not every such curve was filed as active; the % refers to the signal ratio)
How it was run: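 Beta-lactamase activity in VDR-bla cells is measured by FRET substrate fluorescence (2 h, room temperature) after cells spend 16 h at 37C with test compound and 3 nM final 1alpha,25-dihydroxyvitamin D3.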

[16] = qHTS assay to identify small molecule antagonists of the retinoid-related orphan receptor gamma (ROR-gamma) signaling pathway - cell viability counter screen (AID 1159520); further: nearly all actives have a fitted effect of over 50% in size; further: potency means the concentration at half of the fitted maximal effect
How it was run: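 Tet-on ROR gamma CHO cells (1,000/well) were plated 4 hr, given compounds in DMSO for 2 hr at 37 C, then induced with 1 uM final doxycycline for 16 hr. Viability was read as ATP by CellTiter-Glo luminescence after 30 min.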

[17] = molecular target: Retinoic acid receptor RXR-alpha (Homo sapiens) (UniProt P19793); test: qHTS assay to identify small molecule agonists of the RXR signaling pathway (AID 1159527; calls by dose curve; further: nearly all actives have a fitted effect of over 35% in size; further: potency means the concentration at half of the fitted maximal effect)
Chain of Retinoic acid receptor RXR-alpha (Homo sapiens) (P19793 whole entry, looked up): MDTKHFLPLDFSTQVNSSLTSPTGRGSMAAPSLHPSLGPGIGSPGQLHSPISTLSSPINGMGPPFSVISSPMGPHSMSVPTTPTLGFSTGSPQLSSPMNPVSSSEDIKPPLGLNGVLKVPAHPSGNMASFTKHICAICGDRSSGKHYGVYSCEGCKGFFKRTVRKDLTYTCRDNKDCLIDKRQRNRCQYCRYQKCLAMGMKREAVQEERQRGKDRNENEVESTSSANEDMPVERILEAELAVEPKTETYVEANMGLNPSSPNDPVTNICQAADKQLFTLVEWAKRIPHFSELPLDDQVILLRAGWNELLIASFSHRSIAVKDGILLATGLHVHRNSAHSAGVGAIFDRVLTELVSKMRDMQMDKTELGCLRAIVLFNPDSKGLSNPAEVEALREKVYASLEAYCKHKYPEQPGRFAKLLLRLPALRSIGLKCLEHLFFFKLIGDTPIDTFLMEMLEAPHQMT
How it was run: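 Fluorescence ratio readout (460 vs 530 nm) from GeneBLAzer RXR-alpha HEK 293T cells after 16 hr compound treatment; cells seeded 5 hr beforehand in low-serum, charcoal-stripped medium.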

[18] = molecular target: Peroxisome proliferator-activated receptor delta (Homo sapiens) (UniProt Q03181); test: qHTS assay to identify small molecule antagonists of the peroxisome proliferator-activated receptor delta (PPARd) signaling pathway (AID 743215; active means well fitted inhibition curve with a large enough effect in the signal ratio in the repeat runs, not every such curve was filed as active; the % refers to the signal ratio;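 further: cells stimulated with agonist L165041 at 300 nM final during compound exposure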; further: potency means the concentration at half of the fitted maximal effect)
How it was run: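 PPARd UAS-bla HEK293H cells were pre-incubated 5 h at 37 C, then given test compounds in DMSO plus agonist L165041 (300 nM final). After 17 h at 37 C, beta-lactamase FRET substrate was added; fluorescence read after 2 h at room temperature.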

[19] = qHTS assay to identify small molecule agonists of the AP-1 signaling pathway (AID 1159526; calls by dose curve)

Compound	Potency [1]	Potency [2]	Potency [3]	Potency [4]	Potency [5]	Potency [6]	Potency [7]	Potency [8]	Potency [9]	Potency [10]	Potency [11]	Potency [12]	Potency [13]	Potency [14]	Potency [15]	Potency [16]	Potency [17]	Potency [18]	Potency [19]
Nc1nc2ccccc2n1Cc1ccc(F)cc1	inactive	inactive	inactive	inactive	inactive	inactive	inactive	inactive	10.6 µM (active)	inactive									
O=C1c2c(O)ccc(Nc3ccc(CCO)cc3)c2C(=O)c2c([N+](=O)[O-])ccc(O)c21	inactive	inactive	inactive	inactive		inactive	inactive	inactive	inactive	inactive	inactive	inactive	inactive	inactive					
CCCCCCCCCCCCCCCS(=O)(=O)Oc1ccccc1		inactive	inactive		inactive	inactive	inactive		inactive	inactive	inactive		inactive	inactive	inactive	inactive	inactive		
C=C(C)C(=O)OCC[N+](C)(C)C	inactive	inactive		inactive		inactive	inactive		inactive	inactive	inactive			inactive	inactive	inactive	inactive		
Nc1ccccc1O	inactive	inactive	inactive	inactive	inactive		38.4 µM (active)		inactive	15.3 µM (active)	inactive	inactive	inactive	inactive	inactive	inactive	inactive	inactive	
CC[C@H]1O[C@]2(CC[C@@H]1C)C[C@@H]1C[C@@H](C/C=C(\C)C[C@@H](C)/C=C/C=C3\CO[C@@H]4[C@H](O)C(C)=C[C@@H](C(=O)O1)[C@]34O)O2		15.3 µM (active)	21.7 µM (active)	17.2 µM (active)			24.3 µM (active)	24.3 µM (active)		21.7 µM (active)	17.2 µM (active)								
CCCCCOc1ccccc1/C(=C\SC)n1ccnc1		inactive				inactive	inactive	inactive	13.3 µM (active)	inactive				inactive					
CCCCN(CCCC)C(=O)N(CCCC)CCCC	inactive	inactive	inactive	inactive	inactive	inactive	inactive		inactive	inactive	inactive	inactive		inactive		inactive	inactive		
Cc1[nH]cnc1C[C@H]1CCc2c(C)c3ccccc3n2C1=O				inactive	inactive	inactive	inactive	inactive	23.7 µM (active)	inactive		inactive		inactive				inactive	
CSc1cnc(C)cn1	inactive	inactive	inactive	inactive		inactive	inactive		inactive	inactive	inactive			inactive		inactive			inactive
CCCCN1CCCC[C@H]1C(=O)Nc1c(C)cccc1C	inactive		inactive	inactive	inactive	inactive	inactive		inactive	inactive					inactive	inactive	inactive		
CC1=C(/C=C/C(C)=C/C=C/C(C)=C/C=O)C(C)(C)CCC1	inactive	43.4 µM (active)	21.8 µM (active)	48.7 µM (active)		15.4 µM (active)	38.7 µM (active)		30.5 µM (active)	34.5 µM (active)	12.2 µM (active)	61.3 µM (active)		13.7 µM (active)		24.2 µM (active)	0.345 µM (active)	48.7 µM (active)	
CN(C/C=C/C#CC(C)(C)C)Cc1cccc2ccccc12		inactive			inactive		21.3 µM (active)	inactive	inactive	inactive			inactive	inactive	inactive				
Nc1ccc(N)c2ccccc12			43.6 µM (active)			19.5 µM (active)	11 µM (active)	0.775 µM (active)		54.9 µM (active)	15.5 µM (active)								
CC(C)(C)C1CCC(CC2=C(O)c3ccccc3C(=O)C2=O)CC1 (stereo not drawn)	inactive	inactive					inactive	inactive		inactive	inactive								
Oc1ccc(N=Nc2ccccc2)cc1	inactive		inactive	inactive			inactive	inactive	inactive	inactive								inactive	
